Inconclusive results are not listed. Active and inactive are the calls of the source. The call rests on the fitted dose curve; in most records, active means well fitted inhibition curve with a large enough effect; inconclusive means small, poorly fitted or top-dose-only effect; inactive means flat fitted curve, though single readings scatter.
Tests used:
Assay in all cases: qHTS profiling for inhibitors of Plasmodium falciparum proliferation (AID 504749); further: nearly all actives have a fitted effect of over 60% in size
Conditions in all cases: P. falciparum in erythrocytes, SYBR Green DNA, 72 h; series mostly up to 28.7 µM
3D7 = system: 3D7
In short: (§1)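 SYBR Green fluorescence of parasite DNA, read after lysis and overnight dark incubation, measured growth over 72 h in erythrocyte culture at 0.3% parasitemia and 2.5% hematocrit. Data normalised to DMSO and 0.29 uM artemisinin, with plate-drift correction.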

AA1029 = system: AA1029
In short: as §1

C2A = system: C2A
In short: as §1

CP215 = system: CP215
In short: as §1

CP217 = system: CP217
In short: as §1

CP252 = system: CP252
In short: as §1

CP256 = system: CP256
In short: as §1

CP269 = system: CP269
In short: as §1

CP297 = system: CP297
In short: as §1

CP315 = system: CP315
In short: as §1

CP325 = system: CP325
In short: as §1

CP329 = system: CP329
In short: as §1

FAB9 = system: FAB9
In short: as §1

JCK = system: JCK
In short: as §1

N140 = system: N140
In short: as §1

P93_24 = system: P93_24
In short: as §1

PAD = system: PAD
In short: as §1

PC49 = system: PC49
In short: as §1

SC27B = system: SC27B
In short: as §1

TAB165 = system: TAB165
In short: as §1

Measured: Potency

CO[C@H]1[C@@H](O)CC(OC2[C@@H](O)CC(OC3[C@@H](O)C[C@H](OC4CC[C@@]5(C)C(CCC6C5CC(O)[C@]5(C)[C@H](C7=CC(=O)OC7)CCC65O)C4)O[C@@H]3C)O[C@@H]2C)O[C@@H]1C (stereo not given in full)
inactive: all assays above

CCN(CC)CCO[C@H]1CC[C@@]2(C)C(=CC[C@@H]3[C@H]2CC[C@]2(C)C(=O)CC[C@H]32)C1
inactive: all assays above

— PubChem BioAssay (NCATS)
